# Assay results: PubChem BioAssay (Tox21)
# Unmarked numbers belong to inactive results. Active and inactive are the calls of the source. The call rests on the fitted dose curve; in most records, active means well fitted curve in the direction sought with a large enough effect in the repeat runs; inconclusive means weak or mixed curves; inactive means flat fitted curve, though single readings scatter.
# Assay: qHTS assay to test for compound auto fluorescence at 590 nm (red) in HepG2 cell free culture (AID 720684)
# Conditions: cell-free medium autofluorescence, red 540/590 nm; series mostly up to 91.3 µM; fluorescence, % of Rose Bengal: at the top concentration
# Outline: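 Readout: intrinsic compound fluorescence at 590 nm emission after 540 nm excitation, scaled to Rose Bengal sodium. Matrix was cell-free MEM with 10% FBS; DMSO vehicle wells served as control.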
# On the % scale 0 is the no-effect control and ±100 the full control effect.
Structure (SMILES),"fluorescence, % of Rose Bengal",outcome
COc1nn(C(=O)NS(=O)(=O)c2ccccc2OC(F)(F)F)c(=O)n1C,0.027%,–
COC(C)(C)CCC[C@H](C)C/C=C/C(C)=C/C(=O)OC(C)C,0.0013%,–
O=C1NCN(c2ccccc2)C12CCN(CCCOc1ccc(F)cc1)CC2,-0.0283% [at 46 µM],–
CCC(Cl)CCl (stereo not drawn),-0.01%,–
CCCC(=O)Cl,-0.38%,–
O=[Se]=O,0.0787% [at 46 µM],–
O=C(C(Cl)(Cl)Cl)C(Cl)(Cl)Cl,0.203% [at 95.7 µM],–
CN(N=O)c1ccc([N+](=O)[O-])cc1,0.0608%,–
CC(=O)NC1CCSC1=O (stereo not drawn),–,inactive
O=Cc1ccc2c(c1)OCO2,0.0987%,–
O=S(=O)(O)C(F)(F)C(F)(F)C(F)(F)C(F)(F)F,-0.433% [at 95.7 µM],–
CCn1cc[n+](C)c1,–,inactive
CNP(=O)(OC)Oc1ccc(C(C)(C)C)cc1Cl (stereo not drawn),-0.121%,–
O=C(CBr)c1ccccc1,0.0125%,–
COc1nn(CSP(=S)(OC)OC)c(=O)s1,-0.375%,–
CCc1ccc(C(=O)NN(C(=O)c2cc(C)cc(C)c2)C(C)(C)C)cc1,0.152%,–
CCOP(O)OCC,-0.521%,–
CCCCCCCCCCOC(=O)c1ccccc1C(=O)OCCCCCCCCCC,0.0503%,–
CCCC(Cn1cncn1)c1ccc(Cl)cc1Cl (stereo not drawn),0.0622%,–
CCOC(=O)COc1cc(-c2nn(C)c(OC(F)F)c2Cl)c(F)cc1Cl,-0.06%,–
O=C(Nc1ccccc1)Nc1cnns1,-0.119%,–
CC(=O)[C@H]1CC[C@H]2[C@@H]3CC[C@H]4C[C@](C)(O)CC[C@]4(C)[C@H]3CC[C@]12C,0.0473% [at 46 µM],–
CCOP(=S)(OCC)SCSCC,0.0362%,–
O=C(CCl)c1ccc(Cl)cc1Cl,–,inactive
O=C(OC1CCCCC1)c1ccccc1C(=O)OC1CCCCC1,-0.217% [at 95.7 µM],–
CN1[C@@H]2CC[C@H]1CC(OC(=O)c1cc(Cl)cc(Cl)c1)C2 (stereo partly drawn),0.0388% [at 46 µM],–
Clc1cc(Cl)c(Cl)c(Cl)c1,-0.384%,–
ClCCCCBr,0.244%,–

# Assay: qHTS assay to test for compound auto fluorescence at 460 nm (blue) in HepG2 cell free culture (AID 720685)
# Conditions: Cell-free culture medium, blue autofluorescence 405/460 nm; series mostly up to 91.3 µM; fluorescence, % of fluorescent control: at the top concentration
# Outline: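 Cell-free plates of MEM plus 10% FBS received 23 nL compound or DMSO vehicle; blue-channel (405/460 nm) intensity scored against triamterene as reference fluorophore.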
Structure (SMILES),"fluorescence, % of fluorescent control",outcome
COc1nn(C(=O)NS(=O)(=O)c2ccccc2OC(F)(F)F)c(=O)n1C,-0.0232%,–
COC(C)(C)CCC[C@H](C)C/C=C/C(C)=C/C(=O)OC(C)C,0.0247%,–
O=C1NCN(c2ccccc2)C12CCN(CCCOc1ccc(F)cc1)CC2,0.0183% [at 46 µM],–
CCC(Cl)CCl (stereo not drawn),0.0622%,–
CCCC(=O)Cl,-0.163%,–
O=[Se]=O,0.0547% [at 46 µM],–
O=C(C(Cl)(Cl)Cl)C(Cl)(Cl)Cl,0.053% [at 95.7 µM],–
CN(N=O)c1ccc([N+](=O)[O-])cc1,-0.0077%,–
CC(=O)NC1CCSC1=O (stereo not drawn),–,inactive
ClP(Cl)(Cl)(Cl)Cl,-0.131%,–
O=Cc1ccc2c(c1)OCO2,-0.0108%,–
O=S(=O)(O)C(F)(F)C(F)(F)C(F)(F)C(F)(F)F,0.247% [at 95.7 µM],–
CCn1cc[n+](C)c1,–,inactive
Oc1ccc(Cl)c(Cl)c1Cl,-0.0306% [at 95.7 µM],–
O=[N+]([O-])c1ccc(F)c([N+](=O)[O-])c1,–,inactive
CNP(=O)(OC)Oc1ccc(C(C)(C)C)cc1Cl (stereo not drawn),0.0131%,–
O=C(CBr)c1ccccc1,0.237%,–

Structure (SMILES),"fluorescence, % of fluorescent control",outcome
C=COC(C)=O,-0.0682% [at 95.7 µM],–
CC1C(=O)C[C@]2(C(C)C)C[C@H]12 (stereo partly drawn),0.038%,–
COc1nn(CSP(=S)(OC)OC)c(=O)s1,-0.218%,–
CCc1ccc(C(=O)NN(C(=O)c2cc(C)cc(C)c2)C(C)(C)C)cc1,-0.0448%,–
CCOP(O)OCC,0.0256%,–
CCCCCCCCCCOC(=O)c1ccccc1C(=O)OCCCCCCCCCC,0.009%,–
CCCC(Cn1cncn1)c1ccc(Cl)cc1Cl (stereo not drawn),0.0058%,–
CCOC(=O)COc1cc(-c2nn(C)c(OC(F)F)c2Cl)c(F)cc1Cl,-0.0221%,–
O=C(Nc1ccccc1)Nc1cnns1,-0.101%,–
CC(=O)[C@H]1CC[C@H]2[C@@H]3CC[C@H]4C[C@](C)(O)CC[C@]4(C)[C@H]3CC[C@]12C,0.0817% [at 46 µM],–
CCOP(=S)(OCC)SCSCC,-0.0497%,–
O=C(CCl)c1ccc(Cl)cc1Cl,–,inactive
O=C(OC1CCCCC1)c1ccccc1C(=O)OC1CCCCC1,-0.0264% [at 95.7 µM],–
NCC(CC(=O)O)c1ccc(Cl)cc1 (stereo not drawn),-0.04% [at 46 µM],–
CN1[C@@H]2CC[C@H]1CC(OC(=O)c1cc(Cl)cc(Cl)c1)C2 (stereo partly drawn),-0.0886% [at 46 µM],–
Clc1cc(Cl)c(Cl)c(Cl)c1,-0.146%,–
ClCCCCBr,-0.0933%,–

# Assay: qHTS assay to test for compound auto fluorescence at 535 nm (green) in HepG2 cell free culture (AID 720686)
# Conditions: Cell-free medium, green autofluorescence 485/535 nm; series mostly up to 91.3 µM; fluorescence, % of fluorescein control: at the top concentration
Structure (SMILES),"fluorescence, % of fluorescein control",outcome
COC(C)(C)CCC[C@H](C)C/C=C/C(C)=C/C(=O)OC(C)C,0.001%,–
O=C1NCN(c2ccccc2)C12CCN(CCCOc1ccc(F)cc1)CC2,0.0344% [at 46 µM],–
CCC(Cl)CCl (stereo not drawn),0.0176%,–
O=[Se]=O,0.0853% [at 46 µM],–
CN(N=O)c1ccc([N+](=O)[O-])cc1,-0.135%,–
CC(=O)NC1CCSC1=O (stereo not drawn),–,inactive
ClP(Cl)(Cl)(Cl)Cl,0.133%,–
O=Cc1ccc2c(c1)OCO2,-0.0261%,–
CCn1cc[n+](C)c1,–,inactive
O=[N+]([O-])c1ccc(F)c([N+](=O)[O-])c1,–,inactive
CNP(=O)(OC)Oc1ccc(C(C)(C)C)cc1Cl (stereo not drawn),-0.0103%,–
O=C(CBr)c1ccccc1,0.0323%,–
C=COC(C)=O,0.0306% [at 95.7 µM],–
CC1C(=O)C[C@]2(C(C)C)C[C@H]12 (stereo partly drawn),-0.003%,–
COc1nn(CSP(=S)(OC)OC)c(=O)s1,-0.108%,–
CCOP(O)OCC,0.0064%,–
CCCCCCCCCCOC(=O)c1ccccc1C(=O)OCCCCCCCCCC,0.0009%,–
CCCC(Cn1cncn1)c1ccc(Cl)cc1Cl (stereo not drawn),-0.124%,–
CC(=O)[C@H]1CC[C@H]2[C@@H]3CC[C@H]4C[C@](C)(O)CC[C@]4(C)[C@H]3CC[C@]12C,0.0104% [at 46 µM],–
CCOP(=S)(OCC)SCSCC,0.0322%,–
O=C(CCl)c1ccc(Cl)cc1Cl,–,inactive
O=C(OC1CCCCC1)c1ccccc1C(=O)OC1CCCCC1,0.0015% [at 95.7 µM],–
NCC(CC(=O)O)c1ccc(Cl)cc1 (stereo not drawn),0.0305% [at 46 µM],–
CN1[C@@H]2CC[C@H]1CC(OC(=O)c1cc(Cl)cc(Cl)c1)C2 (stereo partly drawn),0.0172% [at 46 µM],–
Clc1cc(Cl)c(Cl)c(Cl)c1,-0.0044%,–
ClCCCCBr,-0.0629%,–
